PHOSPHO1 inh: PubChem AID 1565. Phosphoethanolamine/phosphocholine phosphatase (Homo sapiens), Q8TCT1. recombinant PHOSPHO1, absorbance phosphatase assay. inhibition, % at 13.3 µM. hit rate 1.1% among 290,000; in the data active = inhibition above about 60%
Target sequence (Q8TCT1 whole entry, looked up): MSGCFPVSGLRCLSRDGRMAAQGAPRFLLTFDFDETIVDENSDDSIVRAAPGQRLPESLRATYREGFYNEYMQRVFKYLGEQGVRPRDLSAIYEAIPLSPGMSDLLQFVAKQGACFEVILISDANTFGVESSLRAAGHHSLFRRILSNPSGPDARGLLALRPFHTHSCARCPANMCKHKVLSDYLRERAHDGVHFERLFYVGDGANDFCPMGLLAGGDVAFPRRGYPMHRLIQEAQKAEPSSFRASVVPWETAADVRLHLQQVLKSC
TPT1 inhibitor: Candida albicans TPT1 enzyme inhibitors, primary screen, biochemical, fluorescence polarization. tRNA 2'-phosphotransferase TPT1 (Candida albicans SC5314). recombinant caTPT1, FP RNA substrate dephosphorylation. inhibition, % at 5 µM. hit rate 0.81% among 300,000. AID 1962, 2009;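 active = inhibition above the mean of all tested compounds plus 3 SD, set per screening campaign, cut at about 24% in these data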
SKKanGAS inh: S. pyogenes SKKanGAS growth inhibitors in kanamycin, primary screen, streptokinase expression inhibitor project, SKKanGAS strain, BacTiter-Glo luminescence | hit rate 1.3% among 300,000 | 6 h | AID 1662, 2009 | inhibition, % at 7.5 µM;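 active = mean replicate score, as percent of positive control median, at least 50; inconclusive = mean below 50 but one replicate at or above 50; inactive = mean and every replicate below 50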;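 note: strain carries kanamycin resistance gene driven by streptokinase promoter and grows in 40 µg/ml kanamycin; loss of luminescence reflects streptokinase promoter inhibition or plain growth inhibition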
WT yeast gro inh: growth inhibition of WT strain, primary screen, mitochondrial fusion inhibitor project, WT and mutant strains, chemical genetic | mitochondrial fusion phenotypic screen | inhibition, % at 10 µM | hit rate 2.1% among 190,000; in the data active = inhibition above about 58%; tested in S. cerevisiae
Platelet DG rel: inhibitors of platelet dense granule secretion, primary screen, cell-based, MLPCN, human platelets | AID 1663, 2009 | hit rate 0.22% among 300,000 | inhibition, %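 (compounds screened at 7.5 µM in platelet-rich plasma)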 | human platelet-rich plasma, SFLLRN dense granule ATP release, luminescence;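 active = mean replicate score, as percent of positive control, at or above 50; inconclusive = mean below 50 but at least one replicate at or above 50; inactive = mean and every replicate below 50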
Rtt109 HAT inh: inhibitors of C. albicans Rtt109/Vps75 HAT, primary screen, biochemical, ThioGlo CoA-SH fluorescence, plate reader. hit rate 0.16% among 330,000. inhibition, % at 34.9 µM. purified Rtt109/Vps75, 4 h. AID 540336, 2011. Histone acetyltransferase RTT109 (Candida albicans (strain SC5314 / ATCC MYA-2876)), …;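 active = inhibition of at least 50% in every replicate; inconclusive = best replicate reaches 50% inhibition but some replicates fall short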
Target sequence (Q5AAJ8 whole entry, looked up): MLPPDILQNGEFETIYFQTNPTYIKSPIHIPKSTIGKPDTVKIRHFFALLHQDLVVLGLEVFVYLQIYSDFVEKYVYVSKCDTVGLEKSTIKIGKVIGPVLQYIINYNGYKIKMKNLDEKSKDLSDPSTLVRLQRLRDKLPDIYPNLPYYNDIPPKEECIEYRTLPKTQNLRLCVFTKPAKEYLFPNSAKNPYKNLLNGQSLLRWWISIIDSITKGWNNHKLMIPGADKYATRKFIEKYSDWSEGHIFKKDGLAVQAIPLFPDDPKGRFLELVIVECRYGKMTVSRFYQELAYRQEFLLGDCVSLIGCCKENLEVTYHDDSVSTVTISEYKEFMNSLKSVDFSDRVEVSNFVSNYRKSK
A number is an active result; i = inactive; ? = inconclusive; nt = not tested or not shown; ! = not active in a repeat. Rows were chosen to be rich in hits. Some 3.9% of all compounds tested hit in one or more screens of this group.

SMILES | PHOSPHO1 inh | TPT1 inhibitor | SKKanGAS inh | WT yeast gro inh | Platelet DG rel | Rtt109 HAT inh
Fc1cccc(NC(=S)N2CCn3cccc3C2c2cccnc2)c1 (stereo not drawn) | i | i | i | i | i | i
Cc1cc(C)cc(NC(=O)C(OC(=O)c2ccc(NC(=O)CC#N)cc2)c2ccccc2)c1 (stereo not drawn) | nt | i | 57 | nt | i | i
Cc1ccc(C(C(=O)NC2CCCCC2)N(Cc2ccco2)C(=O)Cc2c[nH]c3ccccc23)o1 (stereo not drawn) | i | i | i | 70.7 | i | nt
Nc1nc(N)c2cc(Sc3ccc4ccccc4c3)ccc2n1 | i | i | 109 | nt | i | nt
COc1cccc(CN(C)C(=O)c2cc(COc3ccc4ncccc4c3)on2)c1 | 61 | i | i | i | i | i
Cc1cccc(/C=N/NC(=O)Cc2ccc(Cl)cc2)c1O | i | i | 107 | nt | i | i
Cc1ccc(C(=O)/C=C\C(=O)c2ccc(C)cc2)cc1 | i | i | 56 | i | i | i
COc1cccc(/C=N/NC(=O)c2c(C)nc3ccc(Cl)cn23)c1O | i | i | 103 | nt | i | i
CC(=O)c1cccc(NC(=O)COC(=O)C2=COCCO2)c1 | 68 | i | i | i | i | nt
C=CCn1c(N)c(C(=O)Nc2ccc(C)c(C)c2)c2nc3ccccc3nc21 | i | i | i | i | i | i
CC(NC(=O)CSc1ccc(S(=O)(=O)N2CCOCC2)cn1)c1ccc(Cl)cc1Cl (stereo not drawn) | nt | nt | nt | nt | nt | i
COCCN(C(=O)c1ccc2c(c1)C(=O)N(c1ccccc1Cl)C2=O)c1c(N)n(CC(C)C)c(=O)[nH]c1=O | nt | nt | nt | nt | nt | i
NS(=O)(=O)c1ccc(NC(=S)NCCc2ccccc2)cc1 | i | i | i | i | i | i
COc1ccc(C)cc1N1C(=N)/C(=C2/Nc3ccccc3S2)C(c2ccccc2)C1=O (stereo not drawn) | i | i | nt | 84.1 | nt | i
CCN(CC(=O)NCc1cccs1)C(=O)c1cc(Br)ccc1O | nt | nt | nt | nt | nt | i
CC1=C([N+](=O)[O-])C(c2ccc(Cl)cc2)NC(=O)N1C (stereo not drawn) | i | i | i | nt | i | i
COc1ccc(CNCc2cn(-c3cccc(F)c3)nc2-c2ccc(C)o2)cc1 | i | i | i | 71 | i | i
CCc1ccccc1NC(=O)CNC(=O)CNC(=O)c1cccs1 | nt | nt | nt | nt | nt | i
Cc1ccc(NC(=O)C2C(c3ccccc3)C2(Cl)Cl)c(C)c1 (stereo not drawn) | i | i | i | 86.0 | i | i
Cc1ccc([N+](=O)[O-])cc1NC(=O)c1c(-c2ccccc2)noc1C | i | i | i | nt | i | i
CCn1c(-c2ccc(C)cc2)n[nH]c1=S | 100 | i | i | i | i | i
COc1ccc(CNC(=O)C2CC(=O)N(c3ccc(OCC(=O)N4C(C)CCCC4C)cc3)C2)cc1 (stereo not drawn) | i | i | i | 64.5 | i | i
CC(C)(C)Cc1nnc(NS(=O)(=O)c2ccc(F)cc2)s1 | 78 | i | i | i | i | i
Oc1ccc(Cn2ccnc2)c2cccnc12 | i | i | i | i | i | i
Cn1c(=O)c(C(=O)NNC(=O)c2ccccc2Br)c(O)c2ccccc21 | i | i | 75 | nt | i | i
SMILES | PHOSPHO1 inh | TPT1 inhibitor | SKKanGAS inh | WT yeast gro inh | Platelet DG rel | Rtt109 HAT inh
O=C(O)c1ccccc1C(=O)Nc1n[nH]c(=S)s1 | 98.8 | i | i | i | i | i
CC(=O)c1ccc(OCC(=O)Nc2ccc3nc(C)sc3c2)cc1 | i | i | i | i | i | i
CC(=O)C[C@H](O)CC(=O)[C@@H]1OC(=O)CCCCCCCCc2ccccc21 | nt | nt | nt | nt | nt | i
CON=C(C(=O)NC1C(=O)N2C(C(=O)O)=C(CSc3nc(=O)c(=O)[nH]n3C)CSC12)c1csc(N)n1 (stereo not drawn) | nt | nt | nt | nt | nt | i
CN(C(=O)c1ccc(NC(=O)Cc2ccc(NC(=O)C3CCCN(C(=O)C4CCC4)C3)cc2)cc1)C1CCCC1 (stereo not drawn) | nt | nt | nt | nt | nt | i
CCC(Sc1nc2ccccc2o1)C(=O)O (stereo not drawn) | i | i | i | i | i | i
O=C(Cc1ccccc1)Nc1ccnn1C1CCN(Cc2nccs2)CC1 | i | i | i | nt | i | i
CN1/C(=C\C(=S)NC(=O)c2ccccc2Cl)C(C)(C)c2ccccc21 | i | i | i | i | i | i
CCc1ccc(OCC(=O)NNC(=S)NC(=O)C2CC2)c(Br)c1 | i | nt | nt | nt | nt | i
COCc1ccc(O)c2ncccc12 | i | i | 61 | i | i | i
S=c1[nH]nc(-c2ccc(Cl)cc2Cl)n1Cc1ccccc1 | 60 | i | i | i | i | i
C[N+](C)(C)CCCCCCC(=O)/C=N/O | i | i | i | i | i | i
COc1cc2ccccc2c2c1CCCC2=O | i | i | i | i | i | i
CN=C(C[N+](=O)[O-])NCCSCc1ccc(CN(C)C)o1 | nt | nt | nt | nt | nt | i
Cc1cc(Cl)ccc1NC(=S)N1CCN(C(=O)C2CCCO2)CC1 (stereo not drawn) | i | i | i | i | i | i
CC1CN(c2ncnc3c2c(-c2ccccc2)cn3-c2ccc(F)cc2)CC(C)O1 (stereo not drawn) | i | i | i | 75 | i | i
COC(=O)c1ccc(OC(=O)c2ccncc2)cc1O | i | i | i | nt | i | i
Cc1cccc(C(=O)NCC(=O)N2CCC2)c1 | nt | nt | nt | nt | nt | i
N=c1nc2n(cc1F)C1OC(CO)C(O)C1O2 (stereo not drawn) | nt | nt | nt | nt | nt | i
Cc1cn(CC(=O)NCCCn2ccnc2)c(=O)[nH]c1=O | nt | nt | nt | nt | nt | i
CCN1C[C@@H]2[C@@H]3C(=O)N(Cc4ccccc4)C(=O)[C@@H]3[C@](CC)(C1=O)N2C(=O)c1ccccc1 | nt | nt | nt | nt | nt | i
S=C(c1ccc(-c2ccc(Br)cc2)o1)N1CCCCC1 | i | i | i | i | i | i
CCOCc1nnc(NC(=O)c2cc(Cl)ccc2OC)s1 | 97 | i | i | i | nt | nt
S=c1[nH]nc(Nc2ccccc2Cl)s1 | 67.7 | i | i | i | i | i
CC[n+]1c(/C=C/c2c[nH]c3ccccc23)ccc2cc(C)ccc21 | i | nt | nt | 76 | nt | 84
CCOC(=O)c1cc2cc(OC)ccc2nc1C | i | i | i | i | 66.3 | i

Assay outcomes from PubChem.
